SMILES strings stand for the structures. The source made the active and inactive calls. Rule for the calls: active = hit-call score of the fitted dose curve at least 0.9, where 1 is the maximum; inactive = score below 0.9.

Read-out in the assay: growth arrest and DNA damage 45 (GADD45G), GADD45G (gene 10912)
Nature of the assay: LTEA_HepaRG_GADD45G: Life Technologies and Expression Analysis (LTEA) Assay for growth arrest and DNA damage 45 (GADD45G) using HepaRG (AID 2283499). To be noted: mRNA level, 48 h; actives raise or lower the signal. Here is the method: LTEA_HepaRG is a cell based, multiplexed-readout assay that uses HepaRG, a human liver cell line, with measurements taken at 48 hours after chemical dosing on a 96-well plate.LTEA_HepaRG_GADD45G is one of 102 assay component(s) measured in the LTEA HepaRG cell culture assay. It is a marker of Cell proliferation, survival, death.Data from the assay component LTEA_HepaRG_GADD45G was analyzed into 1 endpoint. This assay endpoint, LTEA_HepaRG_GADD45G, was analyzed with bidirectional fitting relative to DMSO as the negative control and baseline of activity. Using a type of inducible reporter, measures of mRNA induction for gain or loss-of-signal activity can be used to understand regulation of transcription factor activity. To generalize the intended target to other relatable targets, this assay endpoint is annotated to the mutagenicity response intended target family, where the subfamily is Cell proliferation, survival, death.
A total of 1060 chemcials from the ToxCast library were tested in eight-point concentration-response experiments. Cell culture and cytotoxicity assays were conducted at Thermo Fisher Scientific's Custom Services facility (Madison, WI). A single lot of human HepaRG cells (Thermo Fisher Scientific, Frederick, MD) was used for the cell culture experiments. 96-well format collagen type I coated plates of human HepaRG cells were prepared using established methods. Briefly, cryopreserved HepaRG cells were thawed, plated at a density of approximately 100,000 cells/well in HepaRG Thaw, Plate, and General Purpose media (HPRG770, Thermo Fisher Scientific), and incubated for 48 hours. 0.5% DMSO was selected as vehicle control to balance the requisite need of DMSO in HepaRG cultures to maintain differentiation (for example, baseline metabolism, proportions of hepatocytes vs. cholangiocytes), while enabling further hepatic receptor pathway activation (for example, PXR and CAR) in response to chemical exposure. 48 hours after plating, the culture medium was replaced with HepaRG Serum-Free Incudtion Media. Cells were exposed to each test chemical in duplicate and maintained in CO2 incubators for another 48 hours. Chemical plates were thawed to room temperature and 200x concentrations of treatment groups were prepared. 8-point conentration-reponse curves were made with the highest exposure at 100 uM, followed by half-log dilutions, all in 0.5% DMSO. Each test plate contained variouse controls, induction positive controls (1mM phenobarbital), cytotoxicity positive controls ([…] aflatoxin B1), vehicle controls (0.5% DMSO), and total lysis controls (0.5% DMSO). Cell morphology images were taken using an Essen IncuCyte FLR automated microscope, with six 96-well plates imaged in about 24 minutes. Images were captured and exported and JPEG files. Spent culture media was transfered to black-well plates for the LDH assay, and remaining media was sorted at -80 C for later use. Cells were treated with RLT buffer and frozen until shipped for gene expression analysis. Total RNA was isolated from the cell suspension in 75 uL of Buffer RLT (Qiagen, Germantown, MD 20874) by Quintiles/Expression Analysis (Durham, NC) using a custom isolation procedure. Total RNA from each plate well was transferred to a preamplification plate. Fluidigm's 96.96 Dynamic ArrayTM (Fluidigm, Amsterdam, the Netherlands) technology was used for gene expression analyses by quantitative reverse transcription polymerase chain reaction (qRT-PCR, performed by Quintiles/Expression Analysis, Durham, NC)89. Standard TaqManTM Assays (Applied Biosystems/ThermoFisher Scientific, Foster City, CA) were used to assess the expression of 93 genes selected based on their selectivity and sensitivity to important hepatic receptors known to be modulated by environmental chemicals; importance in human hepatocyte functionality; and hepatotoxicity. […]
Consider `OCC(CO)(CBr)CBr`, for which the compound was called inactive.
In general, AC50 refers to the midpoint of the concentration-response curve, whichever way the signal moves. Turning to `CCCCc1oc2ccccc2c1C(=O)c1cc(I)c(OCCN(CC)CC)c(I)c1`, the AC50 was 55.1 µM (active).
Consider `CCCCCCCCCCCCCCC`, for which the outcome was inactive.
Consider `CN(C)CCOC(c1ccccc1)c1ccccc1`, for which the outcome was inactive.
With `CCC(C)c1ccccc1O` (stereo unspecified), the compound was classed as inactive.
On the same count and under the same terms, for `CS(=O)(=O)c1ccc([C@@H](CC2CCCC2)C(=O)Nc2cnccn2)cc1Cl` the value was “inactive”; for `CC(=O)Nc1ccc(O)cc1`, “inactive”; for `CCCCC=O`, “inactive”.
For the compound `O=C(c1ccccc1)c1ccccc1`, the call was inactive.
`O=C1NS(=O)(=O)c2ccccc21`: the outcome was inactive.
Consider `N=C(N)c1ccc(OCCCCCOc2ccc(C(=N)N)cc2)cc1`, for which the AC50 is 4.37 µM (active).
With `CN(Cc1cnc2nc(N)nc(N)c2n1)c1ccc(C(=O)N[C@@H](CCC(=O)O)C(=O)O)cc1`, the call was inactive.
With `Cc1[nH]nc2c1N=C(c1ccccc1Cl)c1cc([N+](=O)[O-])ccc1N2`, the half-maximal activity concentration (AC50) is 0.557 µM (active).
For the compound `O=C(CCCN1CCC(O)(c2ccc(Cl)cc2)CC1)c1ccc(F)cc1`, the AC50 is 50 µM (active).
As for `CCCCC(CC)C(=O)O` (stereo unspecified), the outcome was inactive.
Still for that read-out and setting: the value for `CCCCCCCCCCCCOS(=O)(=O)O` was “inactive”.

The record behind these values is PubChem BioAssay (EPA / NIEHS).
